According to PubChem BioAssay (NCI):
Compounds without any hit were thinned out: in the full panel of roughly 83,000, 20% have a hit.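 Values shown are percent growth following 48 h exposure of cells in 96-well plates to a single concentration of compound; below 10 was considered active.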 Values without a mark were called inactive. Activity calls are given as the source filed them.

Experiments:
Experiment in all cases: NCI-60 one-dose screen, 48 h (100 = growth as untreated, 0 = no growth, -100 = all killed)
Conditions in all cases: 10 µM
DU-145 prostate = system: DU-145 prostate
K-562 leukemia = system: K-562 leukemia
MALME-3M melanoma = system: MALME-3M melanoma
MDA-MB-231 breast = system: MDA-MB-231 breast
RXF 393 renal = system: RXF 393 renal
SF-268 CNS = system: SF-268 CNS
SF-295 CNS = system: SF-295 CNS
SF-539 CNS = system: SF-539 CNS
UACC-257 melanoma = system: UACC-257 melanoma
M14 melanoma = system: M14 melanoma
HCT-15 colon = system: HCT-15 colon
HT29 colon = system: HT29 colon
SNB-75 CNS = system: SNB-75 CNS
SNB-19 CNS = system: SNB-19 CNS
U251 CNS = system: U251 CNS
PC-3 prostate = system: PC-3 prostate
SK-MEL-5 melanoma = system: SK-MEL-5 melanoma
UACC-62 melanoma = system: UACC-62 melanoma
LOX IMVI melanoma = system: LOX IMVI melanoma
SK-MEL-28 melanoma = system: SK-MEL-28 melanoma

Row | Compound | growth (DU-145 prostate) | growth (K-562 leukemia) | growth (MALME-3M melanoma) | growth (MDA-MB-231 breast) | growth (RXF 393 renal) | growth (SF-268 CNS) | growth (SF-295 CNS) | growth (SF-539 CNS) | growth (UACC-257 melanoma) | growth (M14 melanoma) | growth (HCT-15 colon) | growth (HT29 colon) | growth (SNB-75 CNS) | growth (SNB-19 CNS) | growth (U251 CNS) | growth (PC-3 prostate) | growth (SK-MEL-5 melanoma) | growth (UACC-62 melanoma) | growth (LOX IMVI melanoma) | growth (SK-MEL-28 melanoma)
1 | O=C1/C=C/[C@@H](O)[C@@H]2C[C@@H](O)C[C@H]2/C=C/CCC[C@H](CCc2ccc(NC(=S)Nc3ccc4c(c3)C(=O)OC43c4ccc(O)cc4Oc4cc(O)ccc43)cc2)O1 | 17.4% | 13.5% | -1.26% (active) | -88.7% (active) | -30.2% (active) | 12.8% | 22.2% | 29.4% | 0.525% (active) | 10.9% | 3.98% (active) | 1.54% (active) | 48.9% | 34.1% | 20% | 23.3% | -87.2% (active) | 16.3% | -51.4% (active) | 9.95% (active)
2 | CCOC(=O)c1cc(C(=O)c2cc(OC)c(OC)c(OC)c2)n2c1ccc1c3cccnc3ccc12 | 89.3% | 12.9% | 79.3% | 69.5% | 66.8% | 69.9% | 63.4% | 55.5% | 73.4% | 31.6% | 41.4% | 19.5% | 64.7% | 71.9% | 51% | 63.9% | 34.1% | 57.5% | 46.9% | 80.2%
3 | COc1ccc(/C=C2\CCCC3=C2NC(N)=NC3c2ccc(OC)c(OC)c2)cc1OC (stereo not given) | 76.7% | 56% | 52.5% | 74% | 20.9% | 63.8% | 70.7% | 85.2% | 46.2% | 57.3% | 35.9% | 24.2% | 63.9% | 88.7% | 37.8% | 61.5% | 39.7% | 52.8% | 12.9% | 65.3%
4 | CCOC(=O)C(C)(c1ccccc1)c1ccccc1 | 106% | 113% | 112% | 111% | 123% | 104% | 102% | 97.7% | 93.5% | 102% | 104% | 96.2% | 94.2% | 99.3% | 104% | 97.8% | 108% | 102% | 102% | 111%
5 | COc1cc(-c2nn(-c3cccc(NC(=O)CN4CCOCC4)c3)cc2-c2cccnc2)ccc1Cl | 82.3% | 42.2% | 80.5% | 83.1% | 85.1% | 85.4% | 76.8% | 87% | 93.9% | 61% | 66.7% | 65.2% | 65.5% | 88% | 92.7% | 58% | 48.2% | 61.4% | 63.3% | 84.3%
6 | COC(=O)C1(O)NC(=C(C#N)C#N)C(C#N)=C1C(=O)c1ccc(OC)c(OC)c1 (stereo not given) | 111% | 100% | 103% | 119% | 100% | 98.5% | 105% | 104% | 81.7% | 97.9% | 105% | 99.6% | 94.5% | 97.1% | 92.5% | 76.9% | 101% | 99.3% | 99.4% | 120%
7 | COC1OC(COS(=O)OC)C(O)C(O)C1OS(=O)OC (stereo not given) | 99.5% | 102% | 97.1% | 103% | 111% | 103% | 103% | 98.3% | 99.5% | 96.6% | 96.5% | 103% | 105% | 103% | 99.3% | 100% | 104% | 107% | 100% | 110%
8 | COc1ccc(-c2nnc(SCC(=O)Nc3ccc(C(=O)/C=C/c4ccccc4)cc3)n2-c2ccccc2)cc1OC | 50.4% | 37.2% | 36.4% | 73.4% | 72.4% | 84.8% | 106% | 0.289% (active) | 72.4% | 57.7% | 86.5% | 60.3% | 84.2% | 83.3% | 79.5% | 69.5% | 83.1% | 81.1% | 32.5% | 89.3%
9 | Nc1ncnc2c1ncn2C1(CO)OCC(O)C(O)C1O (stereo not given) | 104% | 110% | 98.6% | 109% | 110% | 95.3% | 101% | 96.5% | 101% | 97% | 105% | 88.8% | 90.6% | 103% | 101% | 103% | 103% | 105% | 94.4% | 105%
10 | CCOC(=O)c1cc(C(=O)c2cc(OC)c(OC)c(OC)c2)n2ccc(-c3cc[n+](CC(=O)c4cc(OC)c(OC)c(OC)c4)cc3)cc12 | 44.8% | -44.5% (active) | 63.1% | -22.8% (active) | 65.7% | -14.5% (active) | 94.3% | 30.4% | 92.5% | 54.5% | 83.3% | -10.1% (active) | 75.8% | 32.2% | -73.6% (active) | 54.1% | 81.4% | 87.4% | -43.9% (active) | 98.3%
11 | CCCCCCCCCCOC(c1ccccc1)c1ccccc1 | 105% | 85.6% | 95.7% | 88.4% | 94.2% | 94.2% | 89.6% | 102% | 102% | 90.9% | 81.1% | 66.7% | 95.1% | 96% | 94.2% | 83.5% | 104% | 81.5% | 79.6% | 96.2%
12 | CC[C@@H](C(=O)[C@H](C)[C@H](O)[C@@H](C)[C@H]1O[C@H]([C@@H](CC)C(=O)N(CC)CC)CC[C@H]1C)C1O[C@]2(C=C[C@@H](O)[C@]3(CC[C@@](C)([C@H]4CC[C@](O)(CC)[C@H](C)O4)O3)O2)[C@H](C)C[C@@H]1C (stereo not given in full) | 55.1% | 16.2% | -20.1% (active) | 15.9% | 14% | 42.1% | -6.82% (active) | 38.2% | 12.4% | 11.7% | 9.17% (active) | 13.8% | 6.47% (active) | 12.8% | 24.2% | 3.64% (active) | -74.7% (active) | 14.3% | 31% | 27%
13 | CCc1ccc(-c2ccc(-n3nc(C)c4c(N)nc(Cc5ccccc5)nc43)cc2)cc1 | 77% | 7.44% (active) | 106% | 38.2% | 75.7% | 66.1% | 70.8% | 80.9% | 71.9% | 30.3% | 60.6% | 78.8% | 65% | 66.3% | 68% | 54.7% | 95.5% | 73.1% | 51.1% | 92.4%
14 | N#Cc1ccc(C(=O)CSc2nccc(Nc3ccc(C(=O)O)cc3)n2)cc1 | 110% | 106% | 106% | 107% | 97.4% | 102% | 97.4% | 97.9% | 110% | 110% | 106% | 104% | 106% | 99% | 106% | 99.5% | 99.1% | 103% | 101% | 110%
15 | CC[C@@H](C(=O)[C@@H](C)[C@@H](O)[C@H](C)[C@@H]1O[C@@H]([C@@H](CC)C(=O)O)CC[C@@H]1C)C1O[C@]2(C=CC(=O)[C@]3(CC[C@@](C)([C@H]4CC[C@](O)(CC)[C@H](C)O4)O3)O2)[C@H](C)C[C@@H]1C (stereo not given in full) | 48% | 13.8% | -64.8% (active) | 30.3% | 25.8% | 50.6% | 4.02% (active) | 16.2% | 42.9% | 9.56% (active) | 23.8% | 30.5% | 19.2% | 11.6% | 24% | 27.4% | -91.7% (active) | -32.5% (active) | 35.4% | -81.2% (active)
